SMILES strings stand for the structures. The source made the active and inactive calls. The calls were made as follows: active = hit-call score of the fitted dose curve at least 0.9, where 1 is the maximum; inactive = score below 0.9.

As usually defined, the AC50 is the concentration at which the activity in the assay is half-maximal.

Holding throughout (conditions): mRNA level, 48 h; actives raise or lower the signal
Read-out in assay [1]: Cyclin Dependent Kinase Inhibitor 1A (CDKN1A), CDKN1A (gene 1026)
The assay is described as follows: LTEA_HepaRG_CDKN1A: Life Technologies and Expression Analysis (LTEA) Assay for Cyclin Dependent Kinase Inhibitor 1A (CDKN1A) using HepaRG (AID 2283450). An outline of the steps: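 HepaRG, 48 h dosing, 8-pt half-log series from 100 uM top, 0.5% DMSO vehicle, duplicates. Readout: TaqMan qRT-PCR of CDKN1A transcript, housekeeping-normalized (ACTB, GAPDH, POLR2A). Up/down curve fit relative to DMSO.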

Read-out in assay [2]: Cyclin D1 (CCND1), CCND1 (gene 595)
The assay is described as follows: LTEA_HepaRG_CCND1: Life Technologies and Expression Analysis (LTEA) Assay for Cyclin D1 (CCND1) using HepaRG (AID 2283451).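 As to AC50: differentiated human HepaRG liver cells in serum-free induction medium; TaqMan qRT-PCR transcript level normalised to ACTB GAPDH and POLR2A housekeeping genes.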 An outline of the steps:
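qRT-PCR (Fluidigm 96.96 array) read-out of transcript level, housekeeping-normalized (ACTB/GAPDH/POLR2A). HepaRG cells, 48 h chemical exposure, 8-point half-log series from 100 uM, 0.5% DMSO vehicle; gain or loss relative to DMSO baseline.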

Read-out in assay [3]: catalase (CAT), CAT (gene 847)
The assay is described as follows: LTEA_HepaRG_CAT: Life Technologies and Expression Analysis (LTEA) Assay for catalase (CAT) using HepaRG (AID 2283452). The procedure, abridged:
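Expression of CAT was quantified by TaqMan qRT-PCR with ACTB/GAPDH/POLR2A normalization after 48 h chemical exposure of HepaRG. Eight-point half-log series, top 100 uM, in 0.5% DMSO; gain or loss fitted against vehicle.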

Read-out in assay [4]: flavin-containing dimethylaniline monooxygenases 3 (FMO3), FMO3 (gene 2328)
The assay is described as follows: LTEA_HepaRG_FMO3: Life Technologies and Expression Analysis (LTEA) Assay for flavin-containing dimethylaniline monooxygenases 3 (FMO3) using HepaRG (AID 2283453).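 As to AC50: differentiated human HepaRG liver cells in serum-free induction medium.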 The procedure, abridged:
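FMO3 transcript quantified by TaqMan qRT-PCR against three housekeeping genes after 48 h chemical exposure of HepaRG cells. Eight-point half-log series, top 100 uM, 0.5% DMSO vehicle; phenobarbital 1mM induction control; up- or down-regulation fitted.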

Read-out in assay [5]: Cytochrome P450 (CYP1A1), CYP1A1 (gene 1543)
The assay is described as follows: LTEA_HepaRG_CYP1A1: Life Technologies and Expression Analysis (LTEA) Assay for Cytochrome P450 (CYP1A1) using HepaRG (AID 2283454). An outline of the steps: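 qRT-PCR read-out: CYP1A1 transcript normalized to three housekeeping genes, fitted bidirectionally against 0.5% DMSO vehicle baseline. Human HepaRG cells, 48 h chemical exposure, 8-point half-log series topping at 100 uM.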

Read-out in assay [6]: CFLAR gene, CFLAR (gene 8837)
Briefly: LTEA_HepaRG_CFLAR: Life Technologies and Expression Analysis (LTEA) Assay for CFLAR gene using HepaRG (AID 2283455). An outline of the steps: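 Transcript level by qRT-PCR (normalized to ACTB, GAPDH and POLR2A) after 48 h chemical exposure of HepaRG cells, top concentration 100 uM with half-log steps, 0.5% DMSO vehicle, duplicates; fitted bidirectionally against DMSO baseline.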

Read-out in assay [7]: Forkhead box O1 (FOXO1), FOXO1 (gene 2308)
The assay is described as follows: LTEA_HepaRG_FOXO1: Life Technologies and Expression Analysis (LTEA) Assay for Forkhead box O1 (FOXO1) using HepaRG (AID 2283456). An outline of the steps: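 FOXO1 transcript quantified by qRT-PCR after 48 h chemical exposure (top 100 uM, half-log steps, 0.5% DMSO) of HepaRG cells, housekeeping-normalized (ACTB/GAPDH/POLR2A). Changes fitted in both directions relative to vehicle.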

Read-out in assay [8]: growth arrest and DNA damage 45 (GADD45A), GADD45A (gene 1647)
The assay is described as follows: LTEA_HepaRG_GADD45A: Life Technologies and Expression Analysis (LTEA) Assay for growth arrest and DNA damage 45 (GADD45A) using HepaRG (AID 2283458). The procedure, abridged: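 Transcript induction or loss, quantified by TaqMan qRT-PCR against three housekeeping genes, is the read-out. HepaRG cells received chemicals for 48 h across eight half-log concentrations from 100 uM in 0.5% DMSO; gain and loss fitted relative to DMSO.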

Read-out in assay [9]: ABC Transporter (ABCB1), ABCB1 (gene 5243)
The assay is described as follows: LTEA_HepaRG_ABCB1: Life Technologies and Expression Analysis (LTEA) Assay for ABC Transporter (ABCB1) using HepaRG (AID 2283460). The procedure, abridged: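 ABCB1 transcript level measured by TaqMan qRT-PCR against three housekeeping genes after 48 h chemical exposure of differentiated HepaRG cells. Top concentration 100 uM, half-log steps, eight points, 0.5% DMSO vehicle; bidirectional fit relative to DMSO.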

Read-out in assay [10]: growth arrest and DNA damage 45 (GADD45B), GADD45B (gene 4616)
Briefly: LTEA_HepaRG_GADD45B: Life Technologies and Expression Analysis (LTEA) Assay for growth arrest and DNA damage 45 (GADD45B) using HepaRG (AID 2283461). An outline of the steps:
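qRT-PCR read-out (Fluidigm TaqMan, housekeeping-normalized) of mRNA change in human HepaRG cells after 48 h chemical exposure; 8-point curve, top 100 uM, half-log steps, 0.5% DMSO vehicle; gain or loss fitted relative to DMSO baseline.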

Read-out in assay [11]: ABC Transporter (ABCC3), ABCC3 (gene 8714)
Briefly: LTEA_HepaRG_ABCC3: Life Technologies and Expression Analysis (LTEA) Assay for ABC Transporter (ABCC3) using HepaRG (AID 2283462). An outline of the steps:
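qRT-PCR read-out of ABCC3 transcript, normalized to three housekeeping genes (ACTB, GAPDH, POLR2A), after 48 h chemical exposure of human HepaRG cells. Eight half-log concentrations, highest 100 uM, in 0.5% DMSO; gain or loss fitted relative to DMSO baseline.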

Read-out in assay [12]: ABC Transporter (ABCB11), ABCB11 (gene 8647)
The assay is described as follows: LTEA_HepaRG_ABCB11: Life Technologies and Expression Analysis (LTEA) Assay for ABC Transporter (ABCB11) using HepaRG (AID 2283463). The procedure, abridged:
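ABCB11 transcript levels quantified by TaqMan qRT-PCR against three housekeeping genes after 48 h chemical exposure of HepaRG cultures. Concentrations up to 100 uM in half-log steps, 0.5% DMSO vehicle; both induction and suppression scored.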

Read-out in assay [13]: ABC Transporter (ABCC2), ABCC2 (gene 1244)
Briefly: LTEA_HepaRG_ABCC2: Life Technologies and Expression Analysis (LTEA) Assay for ABC Transporter (ABCC2) using HepaRG (AID 2283464). An outline of the steps: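 qRT-PCR (TaqMan, Fluidigm array) read-out of ABCC2 mRNA, normalized to three housekeeping genes. Differentiated HepaRG cells were treated 48 h in serum-free induction medium with 8-point half-log series from 100 uM in 0.5% DMSO; curves fitted bidirectionally relative to DMSO.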

Read-out in assay [14]: Broad substrate specificity ATP-binding cassette transporter ABCG2 (Homo sapiens) (UniProt Q9UNQ0)
The assay is described as follows: LTEA_HepaRG_ABCG2: Life Technologies and Expression Analysis (LTEA) Assay for ABC Transporter (ABCG2) using HepaRG (AID 2283465). The procedure, abridged:
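ABCG2 transcript was quantified by TaqMan qRT-PCR against three housekeeping genes in HepaRG cells. Cells were treated in duplicate for 48 h across an 8-point half-log series up to 100 uM, with 0.5% DMSO vehicle. Gain or loss versus DMSO was fit.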

Read-out in assay [15]: ATP-citrate lyase (ACLY), ACLY (gene 47)
Briefly: LTEA_HepaRG_ACLY: Life Technologies and Expression Analysis (LTEA) Assay for ATP-citrate lyase (ACLY) using HepaRG (AID 2283466). An outline of the steps: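 ACLY mRNA quantified by qRT-PCR on Fluidigm arrays against three housekeeping genes, after 48 h chemical treatment of HepaRG cells (top concentration 100 uM, half-log steps, 0.5% DMSO vehicle). Up- or down-regulation fitted relative to DMSO.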

Read-out in assay [16]: Peroxisomal acyl-coenzyme A oxidase 1 (ACOX1) gene, ACOX1 (gene 51)
Briefly: LTEA_HepaRG_ACOX1: Life Technologies and Expression Analysis (LTEA) Assay for Peroxisomal acyl-coenzyme A oxidase 1 (ACOX1) gene using HepaRG (AID 2283467). An outline of the steps:
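ACOX1 transcript levels were quantified by TaqMan qRT-PCR against three housekeeping genes after 48 h chemical exposure of differentiated human HepaRG cells. Exposure used eight half-log steps topping at 100 uM, 0.5% DMSO vehicle, in duplicate. Bidirectional curve fits were made relative to DMSO.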

Read-out in assay [17]: Alkaline Phosphatase, Placental (ALPP) gene, ALPP (gene 250)
The assay is described as follows: LTEA_HepaRG_ALPP: Life Technologies and Expression Analysis (LTEA) Assay for Alkaline Phosphatase, Placental (ALPP) gene using HepaRG (AID 2283468).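 As to AC50: differentiated human HepaRG liver cells in serum-free induction medium.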 An outline of the steps:
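qRT-PCR readout of ALPP mRNA (Fluidigm TaqMan), normalized to ACTB/GAPDH/POLR2A, after 48 h chemical exposure of HepaRG cells; 8-point half-log series, top 100 uM, 0.5% DMSO vehicle. Bidirectional curve fit versus DMSO baseline.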

Read-out in assay [18]: Bcl-2 (BAD) gene, BAD (gene 572)
The assay is described as follows: LTEA_HepaRG_BAD: Life Technologies and Expression Analysis (LTEA) Assay for Bcl-2 (BAD) gene using HepaRG (AID 2283469). An outline of the steps: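 Read-out: qRT-PCR of BAD mRNA, normalized to three housekeeping genes. Human HepaRG cultures got 48 h chemical exposure in 0.5% DMSO, duplicate eight-point half-log series topping at 100 uM. Gain or loss of signal fitted versus DMSO vehicle.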

Sequence of Broad substrate specificity ATP-binding cassette transporter ABCG2 (Homo sapiens) (Q9UNQ0 whole entry, looked up): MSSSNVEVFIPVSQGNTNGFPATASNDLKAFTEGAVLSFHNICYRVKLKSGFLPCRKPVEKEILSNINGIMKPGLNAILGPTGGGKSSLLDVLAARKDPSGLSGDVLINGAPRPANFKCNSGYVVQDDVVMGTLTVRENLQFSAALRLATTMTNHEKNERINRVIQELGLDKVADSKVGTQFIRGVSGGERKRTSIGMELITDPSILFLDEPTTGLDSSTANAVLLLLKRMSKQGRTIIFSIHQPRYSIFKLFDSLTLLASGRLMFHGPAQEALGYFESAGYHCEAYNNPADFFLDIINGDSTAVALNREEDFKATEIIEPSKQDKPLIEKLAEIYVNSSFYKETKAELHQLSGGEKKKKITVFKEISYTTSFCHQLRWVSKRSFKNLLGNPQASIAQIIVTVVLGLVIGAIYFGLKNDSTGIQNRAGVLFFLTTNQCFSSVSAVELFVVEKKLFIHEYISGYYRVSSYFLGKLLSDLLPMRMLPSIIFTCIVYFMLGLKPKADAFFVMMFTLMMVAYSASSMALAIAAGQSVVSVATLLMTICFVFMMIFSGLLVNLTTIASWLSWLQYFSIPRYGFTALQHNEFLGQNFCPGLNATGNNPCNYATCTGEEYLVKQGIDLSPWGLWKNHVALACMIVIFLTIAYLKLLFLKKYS

Consider `CCCCCCCCCCCC[N+](C)(C)C`, for which the AC50 is 82 µM (active) in [1]; 82.7 µM (active) in [2]; 75.4 µM (active) in [3]; 79.3 µM (active) in assay [4]; 67.8 µM (active) in [5]; 74.9 µM (active) in assay [8]. Also, the AC50 was 84.1 µM (active) in assay [10]; 73.9 µM (active) in assay [12]; 50 µM (active) in assay [13]; 67.5 µM (active) in [14]; 83.3 µM (active) in [15]; 77.8 µM (active) in [16]. Further, the AC50 in assay [17] is 66.1 µM (active). The molecule was called inactive in [6], in assay [7], in assay [9], in assay [11] and in assay [18].
On to `c1ccc2n[nH]nc2c1`, for which the call in [1], in [2], in assay [3], in assay [4], in assay [5] and in assay [6] was inactive. In addition, the molecule was classed as inactive in assay [7], in assay [8], in assay [9], in assay [10], in [12] and in assay [13]. Further, the call in [14], in [15], in assay [17] and in [18] was inactive.
Consider `CCCCCCCCCCCCO`, for which the molecule was called inactive in assay [1], in [2], in assay [3], in assay [4], in assay [5] and in [6]. Besides, the molecule was called inactive in assay [7], in [8], in [9], in assay [12], in assay [13] and in assay [14]. In addition, the result in assay [15], in assay [17] and in assay [18] was inactive.
`Cc1ncc(CO)c(CO)c1O`: the outcome in [1], in assay [2], in assay [3], in assay [4], in assay [6] and in [7] was inactive. The call in assay [9], in assay [10], in assay [11], in [12], in assay [14] and in assay [15] was inactive. Moreover, the molecule was classed as inactive in [16], in assay [17] and in [18]. Also, the AC50 in assay [5] is 65.3 µM (active).
With `Cc1oc2c(NC(=O)c3c(Cl)cccc3Cl)cccc2c1C(C)(C)O`, the molecule was classed as inactive in assay [1], in assay [2], in assay [6], in [7], in assay [8] and in assay [14]. The call in assay [18] was inactive. The AC50 was 29.3 µM (active) in [3]; 37.2 µM (active) in [4]; 8.74 µM (active) in [5]; 80.5 µM (active) in assay [9]; 16.1 µM (active) in [11]; 23.8 µM (active) in assay [12]. The values for the AC50 in [13], in assay [15] and in [17] were 33.8 µM (active), 29.6 µM (active) and 50 µM (active), respectively.
With `CC(C)(C)c1cc(/C=C2\SC(N)=NC2=O)cc(C(C)(C)C)c1O`, the AC50 in assay [1] is 22.2 µM (active); in assay [2], 39.3 µM (active); in [3] it was 16.5 µM (active); in [4] it was 23.9 µM (active); in assay [6], 27.5 µM (active); in [10] it was 35.5 µM (active). The AC50 in assay [12] is 24.6 µM (active); in assay [13], 27.6 µM (active); in assay [15] it was 82 µM (active); in assay [16] it was 26.1 µM (active). Also, the molecule was classed as inactive in assay [5], in assay [7], in assay [8], in assay [9], in assay [14] and in [17]. The result in [18] was inactive.
Regarding `CN(C)C(=O)C1(N2CCCCC2)CCN(CC[C@@]2(c3ccc(Cl)c(Cl)c3)CN(C(=O)c3ccccc3)CCO2)CC1`, the AC50 in assay [1] was 84.3 µM (active); in [2], 47.2 µM (active); in assay [3], 17.2 µM (active); in [4] it was 13.7 µM (active); in assay [5] it was 24.7 µM (active); in assay [6], 61.9 µM (active). Moreover, the AC50 in assay [7] is 47.2 µM (active); in [9] it was 23.4 µM (active); in assay [12] it was 26 µM (active); in assay [13], 23.7 µM (active); in [15], 47.2 µM (active); in assay [17], 14.9 µM (active). Besides, the result in [8], in assay [14] and in assay [18] was inactive.

For the origin of these results see PubChem BioAssay (EPA / NIEHS).
